# Results filed as inconclusive are left out. A number with no mark means an inactive call. Calls follow the shape of the dose curve; as a rule, active = well fitted curve in the direction sought with a large enough effect (not every such curve was filed as active); inconclusive = small, poorly fitted or top-dose-only effect, or effect the other way, or another doubt; inactive = no such curve, though single readings can be large or run the other way.
# Assay: Cell viability assay for measurement of the protective activity of small molecules against cell death caused by Zika virus infection in human neural progenitor cells (hNPCs);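 also: 0% = ZIKV-infected cells without compound and 100% = uninfected cells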
# Details: hNPC ZIKV-induced death protection, ATP luminescence, 72 h; series mostly up to 46.1 µM; protection, negative = more death: at the top concentration
# Procedure, shortened: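 Luminescent ATP content after 72 h ZIKV infection (2 FFU/cell) of hNPCs, compounds added 1 h before virus. Protection expressed as percent inhibition of the infection-induced drop in cell viability.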
row,Compound,"protection, negative = more death"
1,O=C(Nc1cc2cc[nH]c2cn1)c1ccccc1,-76.8%
2,O=C(Nc1ccc(C(=O)O)c(O)c1)c1ccccc1,15%
3,O=C(/C=C/c1ccc(O)cc1)c1ccc(O)cc1O,-43.6%
4,Nc1cc(C(F)(F)F)ccc1S,-79.8%
5,O=c1[nH]nc(Sc2ncc([N+](=O)[O-])s2)n1-c1ccc2c(c1)OCCO2,-79.3%
6,N[C@H](CSC(c1ccccc1)(c1ccccc1)c1ccccc1)C(=O)O,-43.3%
7,Cc1nc(N)sc1-c1ccnc(Nc2ccc(N3CCOCC3)cc2)n1,-31.2%
8,O=C(Oc1ccccc1)c1cccc(C(=O)Oc2ccccc2)c1,-16.5% [at 96.3 µM]
9,Cc1ccc(O)c(N=Nc2ccccc2)n1,-70.1%
10,c1ccc2[nH]c(-c3cscn3)nc2c1,-20.6%
11,CC(C(=O)O)c1ccc2c(c1)[nH]c1ccc(Cl)cc12 (centres undefined),8.12%
12,C=C1C(=O)[C@@]23C(CC[C@@H]1[C@H]2O)[C@@]12CO[C@]3(O)[C@@H](O)[C@@H]1C(C)(C)CC[C@@H]2O (some centres undefined),-75.9%
13,Cc1c(C(=O)O)c(O)cc2c1C(=O)c1c(O)c([C@@H]3O[C@H](CO)[C@@H](O)[C@H](O)[C@H]3O)c(O)c(O)c1C2=O,-7.65%
14,CC(C(=O)O)c1ccc(C(=O)c2cccs2)cc1 (centres undefined),2.89%
15,C/C(=N\O)c1ccc(OCC(=O)N2CCCCC2)cc1,-29.6%
16,Cc1cccc(C#Cc2ccccc2)n1,6.09%
17,Cc1nc(-c2ccc(OCC(C)C)c(C#N)c2)sc1C(=O)O,-46.3%

row,Compound,"protection, negative = more death"
1,O=C1C(Cl)=C(NCCN2CCOCC2)C(=O)c2ncccc21,-79.3%
2,CCN1CCC(n2cc(CNc3cc(Cl)c4ncc(C#N)c(Nc5ccc(F)c(Cl)c5)c4c3)nn2)CC1,-77.7%
3,CC(=Cc1ccccc1)C=C1SC(=S)N(CC(=O)O)C1=O,-16.5%
4,O=C(O)c1cccc(-c2noc(-c3ccccc3F)n2)c1,-65.3%
5,O=C1NC(=O)C(=Cc2ccc(-c3ccc(F)cc3)o2)S1,-16.4%
6,CC(C(=O)O)c1ccc(-c2ccccc2)c(F)c1 (centres undefined),-5.89%
7,CCC(C)SSc1ncc[nH]1 (centres undefined),-78%
8,Cc1ccc2c(n1)Oc1ccc(C(C)C(=O)OCC(=O)N(C)C)cc1C2 (centres undefined),-34.7%
9,CC1=C(CO)C(=O)O[C@@H]([C@@H](C)[C@H]2CC[C@H]3[C@@H]4C[C@H]5O[C@]56[C@@H](O)C=CC(=O)[C@]6(C)[C@@H]4CC[C@]23C)C1,-5.61%
10,CCCCC1C(=O)N(c2ccccc2)N(c2ccc(O)cc2)C1=O (centres undefined),-76.6%
11,C[C@@H](O[C@H]1OCCN(Cc2n[nH]c(=O)[nH]2)[C@@H]1c1ccc(F)cc1)c1cc(C(F)(F)F)cc(C(F)(F)F)c1,-76.8%
12,O=C(Nc1ccc([N+](=O)[O-])cc1Cl)c1cc(Cl)ccc1O,-78.3%
13,COc1cc(NC(C)CCCN)c2ncccc2c1 (centres undefined),-55.6%
14,CN(C)c1ccc2cc(C(=O)N[C@@H](CCCN=C(N)CCl)C(=O)NCc3ccccc3)ccc2c1,-80.2%
15,COc1cc2nc(N3CCN(C(=O)C4CCCO4)CC3)nc(N)c2cc1OC (centres undefined),5.27%
16,O=C(C=CC=Cc1ccc2c(c1)OCO2)N1CCCCC1,-34.5%
17,COc1ccc2nc(NC(=O)Nc3ccccc3)sc2c1,-62.9%

# — PubChem BioAssay AID1224852 (National Center for Advancing Translational Sciences (NCATS), 2016)
